Assay results: PubChem BioAssay (NCI)
Compounds without any hit were thinned out: in the full panel of roughly 79,000, 15% have a hit. Activity calls are given as the source filed them. Cut-off read from the data, not from the text of the source: active = growth inhibition above about 70%; inactive = the rest. Where a SMILES comes first, the peptide text is derived from it. The star is where a group is joined. Cbz = O=C(OCc1ccccc1)*

Columns and labels:
[1] = NCI Yeast Anticancer Drug Screen. Data for the rad50 strain (AID 155);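 note: 0% = growth of vehicle-only cultures of the same strain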; conditions: S. cerevisiae rad50 strain growth inhibition; at 50.0 µM; active compounds read high
Summary of the method: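 Vehicle-treated cultures provide the reference for the growth inhibition reported for compound-exposed, repair-deficient yeast.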

[2] = NCI Yeast Anticancer Drug Screen. Data for the mec2-1 strain (AID 157); conditions: S. cerevisiae mec2-1 strain, at 50.0 µM, active compounds read high
Summary of the method: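 Each compound was tested on mec2-1 yeast, a strain altered in DNA damage repair or cell cycle control. Growth inhibition is reported relative to vehicle.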

[3] = NCI Yeast Anticancer Drug Screen. Data for the sgs1 mgt1 strain (AID 161);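 note: 0% = growth of cultures given vehicle only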; conditions: S. cerevisiae sgs1 mgt1 strain, at 50.0 µM, active compounds read high
Summary of the method: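 Genetically altered yeast, compound exposure, growth inhibition relative to vehicle.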

[4] = NCI Yeast Anticancer Drug Screen. Data for the cln2 rad14 strain (AID 165);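 note: 0% = growth equal to vehicle treated cultures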; conditions: S. cerevisiae cln2 rad14 strain, at 50.0 µM, active compounds read high
Summary of the method: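 Test compounds were added to cln2 rad14 yeast cultures; inhibition of growth was then determined by comparison with vehicle treatment.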

[5] = NCI Yeast Anticancer Drug Screen. Data for the bub3 strain (AID 167); conditions: S. cerevisiae bub3 mutant strain, at 50.0 µM, active compounds read high
Summary of the method: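 Mutant yeast screening strain plus compound; vehicle-treated cultures serve as the 0% inhibition reference.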

[6] = NCI Yeast Anticancer Drug Screen. Data for the mlh1 rad18 strain (AID 175); conditions: S. cerevisiae mlh1 rad18 strain growth inhibition; at 50.0 µM; active compounds read high
Summary of the method: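 Inhibition values reflect reduced growth of mutant yeast versus vehicle-treated controls following compound exposure; the mutations affect DNA damage repair.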

Measured: growth inhibition

CC(=O)Nc1ccc(/C=C2\N=C(c3ccccc3)OC2=O)cc1
inactive: [1] 15.9% | [2] -1.75% | [3] 11.8% | [4] -49% | [5] -10.9% | [6] 10.3%

CN(C)C(=O)CC(O)c1ccccc1 (configuration not stated)
inactive: [1] 13.9% | [2] -9.95% | [3] 1.6% | [4] -30.2% | [5] -2.55% | [6] 4.75%

Oc1cc(CN2CCOCC2)c(O)c(CN2CCOCC2)c1CN1CCOCC1
inactive: [1] 5.25% | [2] 7.45% | [3] 10.3% | [4] 27.4% | [5] -1.05% | [6] -3.3%

O=C1C2Cc3ccccc3CN2C(=O)N1CCN1CCOCC1 (configuration not stated)
inactive: [1] 7.25% | [2] -21.8% | [3] -4.15% | [4] 12.8% | [5] 3.25% | [6] 22.6%

CC1CC(C)(C)NC(C2CCC=CO2)O1 (configuration not stated)
inactive: [1] 5.2% | [2] -3.9% | [3] -7% | [4] -20.6% | [5] -18.6% | [6] 5.9%

CC(C)C(NC(=O)C(Cc1ccc(O)cc1)NC(=O)OCc1ccccc1)C(=O)O (stereo not drawn) (Cbz-Tyr-Val-OH; configuration not given here)
inactive: [1] 10.2% | [2] -3.25% | [3] -3.85% | [4] -29.6% | [5] -3.15% | [6] 1.8%

O=C1CC(N2CCOCC2)c2ccccc21 (configuration not stated)
inactive: [1] 30% | [2] 11.1% | [3] 12.6% | [4] -21.1% | [5] -14% | [6] 14.2%

NC1C2C=CC(C2)C1C(=O)O (configuration not stated)
inactive: [1] -0.65% | [2] -0.25% | [3] -50.4% | [4] 4% | [5] -26.6% | [6] -17.3%

O=C1CC2COc3ccc(OCCN4CCCC4)cc3C2=NN1c1ccccc1 (configuration not stated)
inactive: [1] -4.75% | [2] 16.9% | [3] -22.7% | [4] -18.9% | [5] 2.15% | [6] 1.1%

COc1ccc(C2=CSc3ccccc3N2)cc1
inactive: [1] 11.2% | [2] 15.8% | [3] 42.3% | [4] 6.1% | [5] 36.3% | [6] 11.4%

C=C(CN(C)C)C(=O)c1ccc(OC)cc1
inactive: [1] 7.75% | [2] 19% | [3] -3.75% | [4] 17.5% | [5] 2% | [6] 27.2%

CCCCOC(=O)C(C)O (configuration not stated)
inactive: [1] 41.1% | [2] 16.3% | [3] 21.6% | [4] 19.3% | [5] 0.05% | [6] 24.9%

O=C(O)C(CCOc1ccccc1)CCOc1ccccc1
inactive: [1] 0.7% | [2] -15.2% | [3] 3.5% | [4] -10.4% | [5] -9.15% | [6] -26.3%

CC1=CC2(C)Cc3cc(C)cc(C)c3S(=O)(=O)C2C(C(=O)O)=C1 (configuration not stated)
inactive: [1] -11% | [2] -30.4% | [3] -13.9% | [4] -13.5% | [5] -14.8% | [6] -15.2%

CCOC(=O)c1nc(SC)sc1NC(=O)c1ccccc1[N+](=O)[O-]
inactive: [1] 21.2% | [2] -4.6% | [3] -8.75% | [4] 11.6% | [5] 3% | [6] -2.65%

COC(=O)CC/C=N/NC(N)=O
inactive: [1] 10.2% | [2] 4.5% | [3] 7.7% | [4] -17.8% | [5] 2.35% | [6] -4.05%

CN(C)CCCNc1ccnc2cc([N+](=O)[O-])ccc12
inactive: [1] 10.2% | [2] 3.3% | [3] 4.4% | [4] -4.1% | [5] -1.3% | [6] -17.1%

N#CC(CN1CCOCC1)[N+](=O)[O-] (configuration not stated)
inactive: [1] -2.2% | [2] -4.6% | [3] -14.2% | [4] -24.6% | [5] 16.6% | [6] -13.6%

CCOC(=O)Nc1ccccc1
inactive: [1] -1.65% | [2] 12.3% | [3] 1.55% | [4] -4.15% | [5] -6.8% | [6] 22.7%

C=CCOC(=O)OCCOC(=O)OCC=C
inactive: [1] 6.4% | [2] -4.7% | [3] -2.05% | [4] -1.55% | [5] 24.1% | [6] -1.55%

[N-]=[N+]=Nc1ccnc2cc(C(F)(F)F)ccc12
inactive: [1] -31.5% | [2] 3.35% | [3] -2.25% | [4] -36.7% | [5] 4.45% | [6] 11.1%

NC(=O)c1csc(C2OC3COP(=O)(O)OC3C2O)n1 (configuration not stated)
inactive: [1] -21.1% | [2] -26.2% | [3] -38.6% | [4] -5.65% | [5] -29.1% | [6] -28.9%

CCCCCCCCCCCCS(=O)(=O)O (tested in a mixture with another compound)
inactive: [1] -5.1% | [2] -6% | [3] -9.05% | [4] -12.4% | [5] -22.5% | [6] -12.8%

ClC1CC2CC1C1COCC21 (configuration not stated)
inactive: [1] 8.9% | [2] -5.35% | [3] -3.85% | [4] -16.2% | [5] -12.6% | [6] -8.9%

CCCCNC(=O)Oc1cccc2ccccc12
inactive: [1] 4.3% | [2] -6.8% | [3] 7.7% | [4] -4.35% | [5] 29.8% | [6] -6.4%

Cc1cc(CC#N)c(CC#N)cc1C
inactive: [1] 4.05% | [2] -10.1% | [3] -7% | [4] 9.2% | [5] -3.95% | [6] 3.95%

c1cnc2ncncc2n1
inactive: [1] -2.6% | [2] 32.4% | [3] -8.55% | [4] 28.8% | [5] 14.4% | [6] 12.5%

N#Cc1cnn(-c2ccccc2)c1N
inactive: [1] 25.5% | [2] -7.4% | [3] -0.3% | [4] -0.85% | [5] -4.3% | [6] -1.45%

CCN(CC)CCOC(=O)Nc1c(Cl)cccc1Cl
inactive: [1] -3.75% | [2] -16.7% | [3] 8.6% | [4] 9.4% | [5] 9.25% | [6] 6.05%

O=C(c1ccc2c(c1)OCO2)C(O)c1ccc(Cl)cc1 (configuration not stated)
inactive: [1] 2.85% | [2] 3.9% | [3] 1.85% | [4] -16.1% | [5] -4.75% | [6] 5%

Cc1nc2ccccc2nc1CC(=O)c1ccccc1
inactive: [1] 43.3% | [2] 15.3% | [3] 48% | [4] 18.5% | [5] 54.4% | [6] 43.5%

CC(NC(=O)C(C)NC(=O)C(N)CCP(C)(=O)O)C(=O)O (configuration not stated)
inactive: [1] -20.6% | [2] -15% | [3] -15.2% | [4] -8.2% | [5] -12.2% | [6] -9.2%

CN(O)C(=O)c1ccccc1
inactive: [1] 5.45% | [2] -8.4% | [3] -6.35% | [4] 11.9% | [5] 15.1% | [6] 16.9%

Cc1ccc(OS(=O)(=O)c2ccccc2)cc1
inactive: [1] 36% | [2] 20.4% | [3] 49.1% | [4] -42.6% | [5] 35.2% | [6] 36.6%

CCCCCCCCSc1nc2ccc(N=Cc3ccccc3O)cc2s1
inactive: [2] 31.7% | [4] 53.6% | [5] 21.7% | [6] 36.1%
active: [1] 75% | [3] 73.3%

O=C(NC(NC(NC(=O)c1ccc([N+](=O)[O-])cc1)c1ccc([N+](=O)[O-])cc1)c1ccc([N+](=O)[O-])cc1)c1ccc([N+](=O)[O-])cc1 (configuration not stated)
inactive: [1] 3.35% | [2] -10.4% | [3] 1.65% | [4] -24.9% | [5] -5.3% | [6] -7.95%

CC(C)OC(=O)Nc1cccc(NC(=O)OCCCl)c1
inactive: [1] 7.1% | [2] -3.65% | [3] 9.15% | [4] -9.85% | [5] -8.8% | [6] -7.1%

COc1c2c(c3ccccc3c1O)C1C=CC2C1 (configuration not stated)
inactive: [1] 7.6% | [2] 7.6% | [3] -37.7% | [4] -5.25% | [5] 0.25% | [6] -16.3%

COC(OC)C1CC=CCCC1C(=O)O (configuration not stated)
inactive: [1] 17.1% | [2] 16.8% | [3] 11.7% | [4] -0.4% | [5] 14.2% | [6] -8.65%

CCCCN(CCCC)CC(O)c1cc(OC)c2cc(Cl)cc(Cl)c2n1 (configuration not stated)
active: [1] 99.5% | [2] 99.8% | [3] 99.8% | [4] 99.3% | [5] 99.2% | [6] 99.7%

C(=C/c1nnc2ncccn12)/c1ccccc1
inactive: [1] -13.8% | [2] -4.85% | [3] -1.5% | [4] -15.7% | [5] 0.05% | [6] -5.4%

O=C(NN1C(=O)C(Cl)C1c1cccc([N+](=O)[O-])c1)c1ccccc1O (configuration not stated)
inactive: [1] -17.4% | [2] -26.1% | [3] -37.5% | [4] 1.1% | [5] -27.1% | [6] -25.1%
